Measurements: PubChem BioAssay (NCATS)
Values without a mark were called inactive. How the calls were made is not given here.

test system: HIV-1 nucleocapsid protein NCp7 (binding to TG oligonucleotide); experiment: HIV Nucleocapsid (AID 346); conditions: HIV-1 NC / fluorescein-TGTGTGTG probe, fluorescence polarization;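 further: potency is for inhibitors that block NC binding and lower polarization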
Summary of the method: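 10 nM TG4xF probe with 100 nM nucleocapsid protein in high-salt Hepes pH 7.5 (250mM NaCl) containing 1uM ZnCl2 and reducing agents. Compound inhibition of binding was read as fluorescein polarization after 1 hr at room temperature.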
Potency means the concentration at half of the fitted maximal effect.

SMILES	Potency
Cc1ccccc1-c1cc(NCc2ccccc2)ncn1	> 20 µM
CN(C)C(=O)c1ccc(-c2cncnc2Nc2ccc(F)cc2)cc1	> 20 µM
COCCn1c(=O)c(-c2cccc(C#N)c2)nc2cnc(N3CCN(C)CC3)nc21	> 20 µM
N#Cc1cccc(NC(=O)N2CC[C@@]3(CCCNC3)C2)c1	> 20 µM
COCC(=O)N1CCC[C@@]2(CCN(Cc3nccs3)C2)C1	> 20 µM
c1cncc(CNc2nc(-c3ccoc3)nc3ccccc23)c1	> 20 µM
CS(=O)(=O)N1CCC2(CCN(c3ccccn3)CC2)CC1	> 20 µM
CN(C)Cc1ccccc1-c1nccc(NCc2cccs2)n1	> 20 µM
O=c1c(-c2ccccc2)nc2cnc(Nc3ccccc3)nc2n1C[C@H]1CCCO1	> 20 µM
FC(F)(F)c1ccccc1-c1cncnc1NCc1ccccc1	> 20 µM
O=C(Oc1ccccc1)N1CCC2(CC1)CCN(c1ccccn1)CC2	> 20 µM
COc1ccc(-c2nc3cnc(N4CCNCC4)nc3n(CCc3ccccc3)c2=O)cc1	> 20 µM
CN(C)c1ccc(-c2cncnc2NCc2ccccc2)cc1	> 20 µM
COc1ccc(-n2c(=O)c(-c3ccc(Cl)cc3)nc3cnc(N4CCOCC4)nc32)cc1	> 20 µM
O=S(=O)(c1ccccc1)N1CCC[C@@]2(CCN(c3ccncc3)C2)C1	> 20 µM
COc1ccc(CNc2nc(-c3cccnc3)nc3ccccc23)c(OC)c1	> 20 µM
COc1ccc2[nH]cc(CCNc3nc(-c4ccoc4)nc4ccccc34)c2c1	> 20 µM
COc1ccccc1-c1cncnc1NCCNC(C)=O	> 20 µM
CNc1ncncc1-c1ccccc1C	> 20 µM
FC(F)(F)c1cc(CN2CCC3(CCNCC3)CC2)cc(C(F)(F)F)c1	> 20 µM

SMILES	Potency
N#CCCn1c(=O)cnc2cnc(OCc3ccccc3)nc21	> 20 µM
CN(C)C(=O)c1ccc(-c2nc(-n3ccnc3)c3ccccc3n2)cc1	> 20 µM
Cc1nc2cnc(N3CCNCC3)nc2n(Cc2cccs2)c1=O	> 4 µM
COc1ccc(-c2nc3cnc(N4CCOCC4)nc3n(-c3ccccc3)c2=O)cc1	> 20 µM
O=C(c1cccc(F)c1)N1CCC[C@@]2(CCN(c3ccccc3)C2)C1	> 20 µM
COCCn1c(=O)c(-c2ccc(F)cc2)nc2cncnc21	> 20 µM
Cc1noc(C)c1-c1cc(N2CCN(C)CC2)ncn1	> 20 µM
COc1cccc(-c2nc(NC3CCNCC3)c3ccccc3n2)c1	> 20 µM
FC(F)(F)c1ccccc1-c1cncnc1-n1ccnc1	> 20 µM
N#CCCn1c(=O)c(-c2ccc(F)cc2)nc2cnc(Oc3cccc(Cl)c3)nc21	> 20 µM
COCCn1c(=O)c(-c2ccc(Cl)cc2)nc2cnc(Oc3ccccc3)nc21	> 20 µM
COc1cccc(-c2nc(N3CCN(C)CC3)c3ccccc3n2)c1	> 20 µM
COc1ccccc1-c1nc(N(C)Cc2ccco2)c2ccccc2n1	> 20 µM
N#CCCn1c(=O)c(-c2cc(F)cc(F)c2)nc2cnc(Oc3cccc(Cl)c3)nc21	> 20 µM
CC(C)CN1CC[C@@]2(CCCN(C(=O)c3cc(C(F)(F)F)cc(C(F)(F)F)c3)C2)C1	> 20 µM
COCCn1c(=O)c(-c2ccccc2)nc2cnc(OCc3ccccc3)nc21	> 20 µM
O=c1c(-c2ccc(F)cc2)nc2cnc(Oc3ccccc3)nc2n1C[C@H]1CCCO1	> 20 µM
O=c1c(-c2ccc(Cl)cc2)nc2cnc(N3CCOCC3)nc2n1-c1ccccc1	> 20 µM
CC(=O)NCCNc1nc(-c2ccccc2C)nc2ccccc12	> 20 µM
Fc1ccc(Nc2ccnc(-c3ccccc3C(F)(F)F)n2)cc1	> 20 µM
